# Measured values published in PubChem BioAssay AID449746 (Sanford-Burnham Center for Chemical Genomics, 2010).
# Out of some 2,000 compounds screened, about 680 (34%) were called active. Rule as the data show it: active = inhibition mostly above about 28% (no sharp cut-off); inactive = mostly below about 22%. These entries were drawn from the full list.
# Experiment: lowers stimulated NF-kB luciferase signal in 697 cells – cell-based, luminescence, single concentration, B-cell NF-kB inhibitor project, confirmation (AID 449746)
# Settings: 697 B-cell NF-kB luciferase, PMA/ionomycin, 16 h; at 4 µM; stronger effect = higher value
row,SMILES,inhibition
1,CCCCCCCCCCCCn1ccc(=N)cc1,50% (active)
